# Source: PubChem BioAssay AID435019 (Southern Research Specialized Biocontainment Screening …, 2010)
# The whole screen tested about 2,300 compounds, of which about 1,200 (52%) were called active. How the calls were made is not given here. So high a share suggests a set chosen from earlier hits. The list shows a part of the results. Potency and affinity values are given separately.
# Test: mammalian cell cytotoxicity, dose response, cytotoxicity control for M. tuberculosis inhibitor project (AID 435019);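 further: 0% = background wells and 100% = vehicle-treated cells; lower values mean fewer viable cells so more cytotoxicity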
# Conditions: cytotoxicity counter-screen; series mostly up to 40 µM; viability: at the top concentration
row,SMILES,viability
1,CC(=O)/C(=C\Nc1ccc(OCc2ccccc2)cc1)c1ccccc1,87% (inactive)
2,CCCCCCC(=O)N/N=C/c1ccc(Br)cc1,101% (inactive)
3,C/C(=N/NC(=O)c1ccccn1)c1c[nH]c2ccccc12,99.1% (inactive)
4,CC/C(C)=N/NC(=S)NCc1ccco1,86.3% (inactive)
5,O=C(OCC(=O)N1CCC(c2ccccc2)=N1)c1ccc(Cl)s1,88% (inactive)
6,Cc1ccc(C(=O)O/N=C(\N)c2ccc(Br)cc2)cc1C,92.7% (inactive)
7,COC(=O)c1ccc(COC(=O)CCc2nc(-c3ccccc3)c(-c3ccccc3)o2)cc1,92.4% (inactive)
8,Cc1cc(=O)oc2cc(OC(=O)C3CCN(C(=O)c4ccc(F)cc4)CC3)ccc12,93% (inactive)
9,Cc1ccc(C(=O)N2N=C(CC(C)C)CC2(O)C(F)(F)F)o1 (stereo not given),97.2% (inactive)
10,Nc1ccc2c(c1)Cc1ccccc1-2,89.1% (inactive)
11,CCCC(=O)Nc1sc2c(c1C#N)CCCCC2,88.5% (inactive)
12,CCOC(=O)CSc1nnc(-c2c[nH]c3ccccc23)o1,96.3% (inactive)
13,CCOC(=O)Cn1c(C)c(Br)c(=O)c2cccc(C)c21,103% (inactive)
14,Cc1ccc(/C=C2\SC(N3CCCC3)=NC2=O)cc1,86.4% (inactive)
15,CN(C)C/C=C/C(=O)Nc1cccc(-c2c[nH]c3ncnc(Oc4ccc(NC(=O)CC(=O)Nc5ccc(F)cc5)cc4F)c23)c1,88.1% (inactive)
16,CSc1nsc(SCC(=O)N2CCCCC2)n1,99.7% (inactive)
17,NNC(=S)NCc1ccc2c(c1)OCO2,99% (inactive)
18,Cc1cc(NC(=O)c2noc3c2CCCC3)nn1Cc1ccc(Cl)cc1,84.7% (inactive)
19,CCOc1ccc(/C=N/OCC(=O)Nc2cc(C)on2)cc1,96.8% (inactive)
20,COCCCN=C1NN=C(c2cc(C)n(Cc3ccco3)c2C)CS1,33.4% (inactive)
21,Cc1ccc(C2=NN(C)c3nc4ccccc4n3C2)cc1,84.9% (inactive)
22,COc1ccc(OC)c(CN2CCN(C(=O)CNC(=O)c3ccc(C(C)(C)C)cc3)CC2)c1,97% (inactive)
23,Cc1cc(NC(=O)CCN2C(=O)C3C4C=CC(C4)C3C2=O)ccc1Br (stereo not given),97.6% (inactive)
24,COc1ccc(-c2c(C#Cc3ccsc3)c3ccccc3n2C)cc1,89.6% (inactive)
25,CCOC(=O)c1ccc(NC(=O)C(C)Sc2nc(O)c(-c3ccccc3)c(=O)[nH]2)cc1 (stereo not given),88.8% (inactive)
26,O=C(Nc1ccc(C2=NCCN2)cc1)c1ccc(Cl)c(C(=O)Nc2ccc(C3=NCCN3)cc2)c1,97.4% (inactive)
27,CC(=O)c1sc(NC(=O)c2cc(=O)c3ccccc3o2)nc1C,84.2% (inactive)
28,C=CCc1cccc(CNc2cnc3ccccc3c2)c1O,88.8% (inactive)

row,SMILES,viability
1,Cc1cc(-c2cc(-c3ccccc3)on2)nc(NC2CCCC2)n1,85.9% (inactive)
2,Cc1ccsc1/C=N/Nc1ccc(F)cc1F,95.7% (inactive)
3,CC(C)(C)c1nc2sc3c(c2c(=O)o1)CCCC3,93.7% (inactive)
4,Cc1ccc(CNC(=O)c2sc3nc4c(c(C(F)(F)F)c3c2N)CCC4)cc1,94.3% (inactive)
5,COc1ccc(C(=O)C2CCCN(C3CSCCSC3)C2)c(C)c1 (stereo not given),83.2% (inactive)
6,CN1C(=O)c2cccc3c(Br)ccc(c23)C1=O,97.7% (inactive)
7,CN(Cc1ccc(Br)cc1)C(=O)CCN1C(=O)c2cccc([N+](=O)[O-])c2C1=O,86.3% (inactive)
8,O=C(Nc1ccc(Cl)cc1)N(C1=NCCC1)c1ccc(OC(F)F)cc1,82.3% (inactive)
9,O=C(c1ccco1)N1CCN(C(=O)C2CC(c3ccc(Cl)c(Cl)c3)=NO2)CC1 (stereo not given),84.7% (inactive)
10,O=c1cc2[nH]c3ccccc3c(=O)n2nc1-c1ccccc1,98.3% (inactive)
11,c1ccc(-c2nc(N3CCCC3)nc3ccccc23)cc1,92.6% (inactive)
12,CN1/C(=C\C(=O)COC(=O)c2ccc([N+](=O)[O-])o2)C(C)(C)c2ccccc21,98.5% (inactive)
13,CCOC(=O)N/N=C(/C)c1ccc([N+](=O)[O-])o1,84.4% (inactive)
14,CCOc1cc(C2NN=C(c3ccc(C)cc3)S2)ccc1O (stereo not given),82% (inactive)
15,N#C/C(=C1\CCCN1)c1nc(-c2ccccc2)cs1,82% (inactive)
16,O=C(Nc1ccc(-n2cccc2)cc1)C1CC1,92.5% (inactive)
17,Cc1ccc(NC(=O)C2C3/C=C\CCCCC32)cc1C (stereo not given),96.5% (inactive)
18,Cc1ccc(S(=O)(=O)NCc2ccc(C(=O)NCCCN3CCC(Cc4ccccc4)CC3)cc2)cc1,94.2% (inactive)
19,COc1cccc(-n2nnc3c(=O)n(CC(=O)N4CCC(Cc5ccccc5)CC4)cnc32)c1,80.7% (inactive)
20,CCCCCCSc1nsc(NC(=O)CC(C)C)n1,85% (inactive)
21,Cc1c(OCc2ccccc2)c(=O)ccn1Cc1ccc(Cl)cc1,87.7% (inactive)
22,CC(=O)N1C(Nc2ccc(Cl)cc2)CCN1c1ccccc1 (stereo not given),102% (inactive)
23,Nc1ccc2c(c1)oc1ccccc12,87.4% (inactive)
24,Cc1ccc(-n2[nH]c(C)c(C=Nc3ccc(S(=O)(=O)Nc4nccs4)cc3)c2=O)c(C)c1,88.1% (inactive)
25,Cc1ccccc1C(=O)Nc1ccc(N(C)C)c2ccccc12,95.2% (inactive)
26,N/C(=N\OC(=O)Nc1ccc(Cl)c(Cl)c1)c1ncc(C(F)(F)F)cc1Cl,92.2% (inactive)
27,CC(C)C(=O)N1CCC2(CC1)Oc1ccc(Cl)cc1C(=O)C21CC(c2ccccc2)=NO1 (stereo not given),83.4% (inactive)
